High-throughput results from PubChem BioAssay.
Pf Dd2 growth: inhibitors of Plasmodium falciparum Dd2 growth. actives 4.3% (n = 120,000). P. falciparum Dd2 growth, SYBR Green, 72 h. AID 1347417. Potency, µM (titrated, usually from 28.9 µM), inactives show at the top dose activity, negative = inhibition, hits mostly inhibitors; active = well fitted inhibition curve with a large enough effect;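 note: plate controls were DMSO vehicle for no effect and reference drug for full effect; nearly all actives have a fitted effect of over 65% in size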
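Readout: SYBR Green fluorescence, 485 nm excitation, 535 nm emission, after ~16 h lysis at 37C. Before that, Dd2-infected red cells (2.5% hematocrit) grew 72 h with compound, 29 uM top final concentration.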
An asterisk follows results filed as active; i = inactive; ! = a repeat was not active; [ ] = another dose, or the depositor's remark. Shown is part of a subset that was picked to be rich in hits. Potency is the fitted concentration of half-maximal effect.

SMILES	Pf Dd2 growth
COc1cccc(C(=O)N2C[C@@H](COc3ccccc3)[C@H](C(N)=O)C2)c1	-20.1%
COc1ccc(C(=O)NCC(c2ccc(Cl)cc2)N2CCCCC2)cc1 (stereo not drawn)	-9.6%
COc1ccc(CN2C(=O)[C@@H]3C[C@@H](O)CN3C3(CN(Cc4ccncc4)C3)C2=O)cc1	6.2%[44.1 µM]
COc1ccc(-c2cc(N3CCCN(C(=O)c4ccc5ncccc5c4)CC3)n[nH]2)cc1	i
O=C(Cc1cccnc1)N1CCC(N2C(=O)C(OCC3CC3)C23CCCCC3)CC1 (stereo not drawn)	-28.1%
CCC(=O)N1CCc2c(C(=O)NCc3cc(OC)ccc3OC)cccc21	i
CCOC(=O)c1ccccc1NC(=O)CN1C(=O)NC2(CCOCC2)C1=O	48.9%
O=C(c1nc2sccn2c1Br)N1CCOCC1	11.6%[44.1 µM]
COCC(=O)N[C@@H]1C=C[C@@H](c2c(C)nn(-c3ccc(C(C)(C)C)cc3)c2C)C1	-14.4%[44.1 µM]
O=C(C1CCCCC1)N1CCC(OC2CCN(Cc3ccccc3)CC2)CC1	i
c1ccc(Cn2cnnc2CC2CCNCC2)cc1	i
Cc1noc(C)c1CN1CCc2nc(C(=O)Nc3ccccc3)oc2CC1	i
CCCCCSc1nnc2c(n1)[nH]c1c(C)cccc12	3.98µM*
Cn1cncc1-c1nnc([C@H]2CCN(Cc3cccc(C#N)c3)C2)o1	-8.7%[44.1 µM]
COc1ccc(CC(=O)Nc2c(C(=O)N3CCN(c4ccccc4F)CC3)oc3ccccc23)cc1OC	11.2µM*
Cn1ncc(N2CCCC(CC(=O)NCCC3=CCCCC3)C2)cc1=O (stereo not drawn)	-3.2%
COc1ccccc1NC(=O)c1c(NC(=O)Cc2ccccc2)sc2c1CCC(C(C)(C)C)C2 (stereo not drawn)	33.5%
CCC(=O)N1CCc2cc(Br)cc(S(=O)(=O)CCC(=O)NCCc3ccc(C)cc3)c21	-12.6%
Cc1ccc(C(=O)NCC(c2ccc3c(c2)OCO3)N2CCN(c3ccc(F)cc3)CC2)cc1 (stereo not drawn)	12.6µM*
O=C1c2c(nc(COc3cccc(Cl)c3)n2Cc2ccccc2)NCCN1CC1CC1	-29.8%[44.1 µM]
COc1ccc([S+](=O)([O-])N2CCC3(CC2)OCCN(c2ccc(F)cc2)C3=O)cc1	-7.2%[44.1 µM]
O=c1[nH]c(C2CCCN(Cc3cccnc3)C2)nn1-c1ccc(Cl)cc1 (stereo not drawn)	i
COCCNC(=O)C(NC(=O)c1ccccc1Cl)C1CCN(C(=O)c2ccc(OC)cc2)CC1 (stereo not drawn)	-14.3%
O=C(O)c1ccc(-c2nc3ccncc3[nH]2)cc1	1.26µM*!
O=C1Cc2c(-c3cccc(CO)c3)n[nH]c2CN1CC1CC1	12.5%[44.1 µM]
SMILES	Pf Dd2 growth
CCN1CCN(C(=O)c2cnn(-c3ccc(F)cc3F)c2C2CCN(C(=O)OC(C)(C)C)CC2)CC1	-5.8%
COc1ccc(Nc2nc(-c3ccccc3F)nc3ccccc23)cc1OC	i
Cc1ccc(C(=O)N2CCC(CCC(=O)NC3CCCCCC3)CC2)cc1	-4.9%
CC(=O)N1CCCC(c2nc(-c3cccnc3)no2)CCNC(=O)CC1 (stereo not drawn)	18.6%
Cc1ccc(CNC(=O)N2CCC(c3noc(-c4ccccc4)n3)C2)cc1 (stereo not drawn)	i[5.79 µM]
O=C(NCCc1noc(C2CC2)n1)c1n[nH]c2ccccc12	-15.8%
Cc1ccc(-c2cc3c(=O)n(CCNC(=O)Cc4c[nH]c5ccccc45)ccn3n2)c(C)c1	10µM*
COc1ccccc1NC(=O)N(Cc1ccc2c(c1)OCO2)C1CCN(Cc2ccccc2)CC1	11.2µM*
O=C1c2[nH]nc(-c3ccccc3O)c2C(c2cccc(Cl)c2)N1Cc1cccnc1 (stereo not drawn)	i
COc1ccc(CCNC(=O)c2c(C)noc2-c2ccc(OC(F)(F)F)cc2)cc1OC	i
Cc1cc(Cn2cc3c4c(cccc42)[C@H](CC(C)C)N[C@H](C(=O)NCc2ccc(C)o2)C3)no1	12.6µM*
COc1ccc(OC)c(NC(=O)c2c(NCc3ccc(OC)c(OC)c3)sc3c2CCC(C)C3)c1 (stereo not drawn)	5.62µM*
COc1cc2c(cc1OCC1CC1)NC(=O)C21CCN(Cc2cccc(O)c2)CC1	-15.4%[44.1 µM]
CCC(=O)N(CCC(c1ccccc1)c1ccc2c(c1)OCO2)Cc1ccc(OC(C)C)cc1 (stereo not drawn)	-28.7%
Cc1ccc(Cl)cc1-n1ncc2c(N3CCCCCC3)ncnc21	17.5%
O=C(c1ccnnc1)N1C[C@@H](COCC2CC2)[C@H](c2ccccn2)C1	20.1%
O=C(Cn1c(-c2cccs2)cc2ccccc21)NCCCN1CCN(c2cccc(Cl)c2)CC1	11.2µM*
CCOC(=O)C1CCCN(C(=O)c2ccc3c(c2)N(Cc2ccc(Cl)cc2)C(=O)c2ccccc2S3=O)C1 (stereo not drawn)	11.2µM*
Cc1nn(CCC#N)c(C)c1[C@@H]1C=C[C@@H](NCc2ccc(F)cc2)C1	-15.7%[44.1 µM]
Cc1cc(C)cc(-c2ccccc2C=O)c1	-3.3%[44.1 µM]
COc1cc(CNc2ccc3[nH]c(=O)[nH]c3c2)cc(Cl)c1OCc1ccc(F)cc1	-26.4%
CCOc1ccccc1C1C(C(=O)Nc2ccccc2)=C(C)Nc2nc(-c3ccccc3)nn21 (stereo not drawn)	-18.5%
COc1ccc(CC(=O)Nc2ccc3nc(Nc4cccc(Cl)c4)cc(C)c3c2)cc1OC	i
Cc1nocc1C(=O)N1CCCn2ccnc2C1c1cnn(C)c1 (stereo not drawn)	1.7%
CNC(=O)N1CCC(C2CCN(Cc3ccncc3F)C2)CC1 (stereo not drawn)	-0.6%
SMILES	Pf Dd2 growth
COc1ccc(C(=O)N2C(C(=O)N3CCCC3)COC23CCN(C(=O)Cc2ccccc2)CC3)cc1 (stereo not drawn)	-44.1%
COCCO[C@H]1C(=O)N(C2CCN(C(=O)C3CCOCC3)CC2)[C@H]1c1ccncc1	29.8%
O=C(C[C@@H]1CCNC[C@@H]1Cc1cc(-c2ccccc2)on1)N1CCOCC1	10.4%[44.1 µM]
Cc1ccc(CNC(=O)CCCN2C(=O)CCn3nc(-c4cccn4C)cc32)cc1	5.01µM*
CCOc1ccc2c(c1)c(=O)c(C(=O)c1ccc3c(c1)OCO3)cn2Cc1ccc(F)cc1	-26.4%
CCc1nc2c(c(-c3ccc(O)cc3)n1)CN(Cc1ccc(OC)cc1)CC2	-16.8%
Cc1ccc(-c2ccccc2CN)c(C)c1	5.01µM*
COc1ccc(-c2nc(C3CC3)nc3c2CCN(Cc2ccc(NC(C)=O)cc2)CC3)cc1	8.91µM*
COc1cc(C(=O)N2CCC[C@H]2c2nc(-c3ccc(F)cc3)no2)cc(OC)c1OC	34.8%
COc1ccccc1OCc1cc(C(=O)NCc2cccc(C)c2)n[nH]1	-8.5%
O=C(NCCc1ccc(Cl)cc1)c1ccc(Cn2c(=O)[nH]c3ccccc3c2=O)cc1	-19.4%
Cc1ccc(O)c(NC(=O)c2ccc(Br)c(S(=O)(=O)N3CCCCC3)c2)c1	6.31µM*
O=C(Cc1cccc(Cl)c1)N1CCn2c(nn(-c3ccc(F)cc3)c2=O)C1	-0.8%
Nc1nnnn1CC(=O)N[C@@H]1COCC[C@@H]1Oc1ccc(F)cc1	-7.1%
CCOc1ccc(C(=O)NC2CCN(c3cc(-c4ccccc4)[nH]n3)CC2)cc1	-4.9%
O=C(NCc1ccc(F)cc1)N1CCC(N2CC3CC(C2)[C@H]2CCCC(=O)N2C3)CC1 (stereo partly drawn)	-8.3%
CC(C)n1cc(CN2CCC(CO)(Cc3ccccc3Cl)CC2)cn1	-10.6%
COc1ccccc1CC(=O)N1CCCN(CCc2ccccc2)c2ccccc21	7.94µM*
O=C1COCCN1c1cc(-c2cccc(F)c2)cn2cncc12	10.4%[44.1 µM]
CC(C)c1nnc(C2CN(C(=O)C3(c4ccccc4)CC3)CC23CCOCC3)o1 (stereo not drawn)	-18.7%
CCN(CC1CCCN(CCc2cccc(OC)c2)C1)C(=O)CN1CCCC1=O (stereo not drawn)	-11.2%
COc1ccc(-n2nc(C(=O)Nc3cccc(C)n3)c3c4ccccc4n(C)c3c2=O)cc1	i
